Source: PubChem BioAssay (National Center for Advancing Translational Sciences (NCATS))
This is a sample that favours compounds with a hit; in the whole collection about 1.1% have one here.
p53 reactivator = mutant p53 re-activation in reporter cells | H1299 p53-A138V BP100-luciferase reporter, luminescence, 24 h | Potency, µM (highest dose often 92.2 µM), usual class: activators | 0.063% of 320,000 active; also: nearly all actives have a fitted effect of over 45% in size
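p53-null H1299 cells stably carrying temperature-sensitive p53-A138V and a BP100-luciferase reporter were pinned with compounds (4-point, 1:5 series) and held 24 hrs at 37 deg C. Luminescence was read 10 min after detection reagent.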
BRCA1 expr up = increases BRCA1 expression; AID 624202; MCF7-BRCA1-FFLuc reporter, luminescence, 48 h; response scale: scaled: vehicle 0%, 10 µM genistein 100%; Potency, µM (doses to about 46.1 µM), most hits filed as activators; 1.1% of 380,000 active; also: nearly all actives have a fitted effect of over 80% in size
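First, MCF7-BRCA1-FFLuc cells (2000/well) attach for 2 h; next, compounds are pin-added and incubated 48 h at 37 °C; finally, luciferase reagent is added and luminescence read after 15 min.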
PTHR1 ag = agonists of human PTHR1 parathyroid hormone receptor. HEK293 GP2 PTHR1 cells, GloSensor cAMP luminescence, 1 h. 0.075% of 410,000 active. Q03431. Potency, µM (doses to about 115 µM), actives largely listed as activators; also: nearly all actives have a fitted effect of over 55% in size
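HEK-293-derived GP2 cells expressing PTHR1 and a GloSensor cAMP reporter, 3,000/well, plated overnight, given luciferin plus IBMX (each 0.5 mM as added) for 1 h at 37 °C, then compound for 1 h at 37 °C. Luminescence was read after 15 min at room temperature.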
RGS4 inhibitor = human RGS4 inhibition. AID 504845. Potency, µM (top dose mostly 114 µM), hits mostly inhibitors. 0.039% of 390,000 active. P49798. Transcreener GDP fluorescence polarization, RGS4-accelerated GTP hydrolysis; also: nearly all actives have a fitted effect of over 75% in size
Target sequence (P49798 whole entry, looked up): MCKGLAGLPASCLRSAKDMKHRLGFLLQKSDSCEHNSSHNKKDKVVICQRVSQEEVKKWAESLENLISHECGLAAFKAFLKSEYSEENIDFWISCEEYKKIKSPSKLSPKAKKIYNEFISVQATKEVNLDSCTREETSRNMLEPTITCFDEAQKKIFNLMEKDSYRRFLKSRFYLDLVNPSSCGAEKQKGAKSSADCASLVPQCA
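MLSMR compounds (23 nl, pin-transferred) preincubated 10 min at room temperature with a 500nM (2x) first reagent, then RGS4 at 900nM (2x) plus Transcreener GDP mix added; fluorescence polarization (620/688 nm) read before and after 90 min at 30 °C.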
LDHA block = blocks human lactate dehydrogenase A; purified LDHA, NADH/diaphorase-resazurin fluorescence; stronger effect = lower value; activity change, % (values are at about 110 or 230 µM); 0.15% of 480,000 active; P00338; AID 1347041; in the data active = activity change below about -30%; inconclusive = mostly about -25% to -30%
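Resorufin fluorescence (ex540/em590), read at 0 and 20 min after diaphorase/resazurin addition, reports the NADH left after a 5 min room-temperature reaction of 2 nM human LDH5 with 0.06 mM NADH and 0.2 mM pyruvate.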
Hits are given with their value; ! = not confirmed by another sample; [ ] = remark or other dose. Unless noted, calls follow the shape of the dose curve; as a rule, active = well fitted curve in the direction sought with a large enough effect; inconclusive = small, poorly fitted or top-dose-only effect, or another doubt; inactive = no such curve, though single readings can be large; an effect the other way counts as inactive or inconclusive.

`O=C(CCn1ccc2ccccc21)N1CCN(S(=O)(=O)c2cccc(F)c2)CC1` gave LDHA block inactive.
Cc1cc(C)c(C#N)c(SCC(=O)Nc2ccc3c(c2)OCO3)n1 was read as p53 reactivator inconclusive, BRCA1 expr up 11µM, PTHR1 ag inactive, RGS4 inhibitor inactive and LDHA block inactive.
Cc1ccccc1NC(=O)c1cnn2cccnc12 was read as LDHA block inactive.
For COc1ccc(-c2csc(N3CCOCC3)n2)cc1OC the results were p53 reactivator inactive, BRCA1 expr up 14µM, PTHR1 ag inactive, RGS4 inhibitor inactive and LDHA block inactive.
For O=C(Nc1ccccc1)N1CCC(c2ccccc2)C1 (configuration not stated) the results were p53 reactivator inconclusive, BRCA1 expr up 3.2µM, PTHR1 ag inactive, RGS4 inhibitor inactive and LDHA block inactive.
COc1ccc(Nc2nc3ccccc3s2)cc1 was read as p53 reactivator inactive, BRCA1 expr up 5µM, PTHR1 ag inactive, RGS4 inhibitor inactive and LDHA block inactive.
`COc1cc(Cl)ccc1OCc1cc(C(=O)N(C)CCc2cnn(C)c2)no1` gave p53 reactivator inconclusive, BRCA1 expr up 7.1µM, PTHR1 ag inactive, RGS4 inhibitor inactive and LDHA block inactive.
For Cc1cn(CCC(=O)Nc2ccc(N3CCOCC3)cc2)c2ccccc12 the results were p53 reactivator inactive, BRCA1 expr up 10µM, PTHR1 ag inactive, RGS4 inhibitor inactive and LDHA block inactive.
`Cc1nn(-c2ccc(Cl)cc2)c(=O)c2ccccc12` gave p53 reactivator inactive, BRCA1 expr up inactive, PTHR1 ag inactive, RGS4 inhibitor inactive and LDHA block inactive.
`Cc1ccc(C(=O)OCC(=O)N2CCOCC2)c(C)c1` gave p53 reactivator inactive, BRCA1 expr up inactive, PTHR1 ag inactive, RGS4 inhibitor inactive and LDHA block inactive.
For O=C(c1ccccc1)c1cccc(NC(=O)c2ccco2)c1 the results were p53 reactivator inconclusive, BRCA1 expr up 11µM, PTHR1 ag inactive, RGS4 inhibitor inactive and LDHA block inactive.
For CN(C(=O)c1ccno1)c1nnc(-c2ccccn2)s1 the results were p53 reactivator inactive, BRCA1 expr up inactive, PTHR1 ag inactive, RGS4 inhibitor inactive and LDHA block inactive.
Cc1ccc(NC(=O)c2ccc(NCc3ccc(F)cc3)nc2)cc1 was read as p53 reactivator inactive, BRCA1 expr up inactive, PTHR1 ag inactive, RGS4 inhibitor inactive and LDHA block inactive.
O=Cc1ccc(-c2cc(C(F)(F)F)ccc2Cl)o1 was read as LDHA block inactive.
Nc1c(C(=O)Nc2cc(Cl)cc(Cl)c2)sc2nc(-c3ccncc3)ccc12 was read as LDHA block -32.
For Nc1c(C(=O)Nc2ccc(Cl)c(Cl)c2)sc2nc(-c3cccnc3)ccc12 the results were p53 reactivator inactive.
For Cc1ccc(NC(=O)Cc2nc(-c3c[nH]c(C(=O)N4CCCC4)c3)cs2)cc1 the results were LDHA block inactive.
For Cc1oc(-c2ccccc2)nc1CN1CCN(C(=O)c2ccco2)CC1 the results were LDHA block inactive.
O=C(CN(C1CCCCC1)S(=O)(=O)c1ccc(Br)cc1)N1CCCCCC1 was read as LDHA block inactive.
`CCN(CC)c1ccc(NC(=O)c2cc3ccc(OC)cc3[nH]2)cc1` gave LDHA block inactive.
`CC1CCN(c2oc(-c3ccccc3Cl)nc2C#N)CC1` gave p53 reactivator inconclusive, BRCA1 expr up 6.3µM, PTHR1 ag inactive, RGS4 inhibitor inactive and LDHA block inactive.
Screening Cc1ccc(-c2nn(-c3ccccc3)cc2CO)cc1 returned p53 reactivator inconclusive, BRCA1 expr up 7.9µM, PTHR1 ag inactive, RGS4 inhibitor inactive and LDHA block inactive.
`Cc1nc2ccc(NC(=O)CS(=O)(=O)c3ccc(F)cc3)cc2s1` gave p53 reactivator inactive, BRCA1 expr up 11µM, PTHR1 ag inactive, RGS4 inhibitor inactive and LDHA block inactive.
For Cc1ccc(C(=O)Nn2cnc3ccccc3c2=O)cc1C the results were p53 reactivator inactive, BRCA1 expr up 8.9µM, PTHR1 ag inactive, RGS4 inhibitor inactive and LDHA block inactive.
For CCCCN(C)C(=O)c1cc2cc3ccc(OC)cc3nc2o1 the results were p53 reactivator inactive, BRCA1 expr up 4.5µM, PTHR1 ag inactive, RGS4 inhibitor inactive and LDHA block inactive.
`N#CCOc1nc(N2CCOCC2)nc(N2CCOCC2)n1` gave p53 reactivator inactive, BRCA1 expr up inactive, PTHR1 ag inactive, RGS4 inhibitor inactive and LDHA block -31!.
For COC(=O)c1ccc(-c2ccc(Cl)cc2)nc1C the results were p53 reactivator inconclusive, BRCA1 expr up 2µM, PTHR1 ag inactive, RGS4 inhibitor inactive and LDHA block inactive.
Cc1cc(C)nc(SCC(=O)Nc2ccc3c(c2)OCO3)n1 was read as BRCA1 expr up inactive, PTHR1 ag inactive, RGS4 inhibitor inactive and LDHA block inactive.
Cc1ccc(NC(=O)c2cc(=O)c3ccc(C)c(C)c3o2)cc1C was read as LDHA block inactive.
`Cc1cccc(NC(=O)c2cc(-c3cc(C)ccc3O)n[nH]2)c1` gave p53 reactivator inactive, BRCA1 expr up 1.6µM, PTHR1 ag inactive, RGS4 inhibitor inactive and LDHA block inactive.
Screening O=C(Cc1c[nH]c2ccccc12)NCc1ccccc1OC(F)F returned LDHA block inactive.
`O=C(c1c[nH]c2ccccc12)C(Nc1cccc(CO)c1)c1ccccc1` (configuration not stated) gave LDHA block inactive.
Screening Cc1ccc(-n2cnnc2SCC(=O)Nc2nc3c(C)cccc3s2)cc1 returned LDHA block inactive.
Cc1ccc(N2C(=O)N(CC(=O)NCc3ccccc3)c3ccccc3S2(=O)=O)c(C)c1 was read as LDHA block inactive.
COc1ccc(C(=O)c2ccc(OC)cc2O)c(O)c1 was read as p53 reactivator inconclusive, BRCA1 expr up 10µM, PTHR1 ag inactive, RGS4 inhibitor inactive and LDHA block inactive.
`CC(/C=N/NC(=O)Cc1cccn1C)=C\c1ccccc1` gave p53 reactivator inactive, BRCA1 expr up 11µM, PTHR1 ag inactive, RGS4 inhibitor inactive and LDHA block inactive.
Screening Cc1c(C(=O)N2CCN(C)CC2)oc2ccc(Br)cc12 returned p53 reactivator inconclusive, BRCA1 expr up 13µM, PTHR1 ag inactive, RGS4 inhibitor inactive and LDHA block inactive.
Screening CC1CCc2nn(CC(=O)Nc3ccc(Cl)cc3)c(=O)cc2C1 (configuration not stated) returned LDHA block inactive.
`S=C(NCCc1ccccc1)Nc1ccc(Sc2ccc(Br)cc2)cc1` gave LDHA block inactive.
For N#CNC(=Nc1ccc(F)cc1)SCc1ccccc1 the results were p53 reactivator inactive, BRCA1 expr up inactive, PTHR1 ag inactive, RGS4 inhibitor inactive and LDHA block inactive.
